In PubChem BioAssay (NCI):
Compounds without any hit were thinned out: in the full panel of roughly 83,000, 20% have a hit.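 Single-concentration screen, 48 h exposure, 96-well plates. Endpoint: percent growth. Below 10 = active.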 Values without a mark were called inactive. Active and inactive are the calls of the source.

Test system: SR leukemia
Test: NCI-60 one-dose screen, 48 h (100 = growth as untreated, 0 = no growth, -100 = all killed)
Details: 10 µM unless noted
Description: Growth inhibition of the SR human tumor cell line is measured as a screen for anti-cancer activity. Cells are grown in 96 well plates and exposed to the test compound for 48 hours. Compounds are tested at a single concentration, which is 10^-5 M for most compounds. The reported endpoint is percent growth (GI% or GIPRCNT), where numbers from 0 - 100% represent growth inhibition, and numbers from -100% - 0 represent cell death. For example, a value of 40 represents 60% growth inhibition. A value of 0 means no net growth occurred over the course of the experiment. A value of -40 indicates 40% of cells at the beginning of the experiment died by the end of the experiment. A value of -100 means all cells are dead at the end of the experiment.
NCI-60 Human Tumor Cell Lines Screen was performed using the standard one-dose NCI protocol, which is described in more detail at https://dtp.cancer.gov/discovery_development/nci-60/default.htm.
Compounds with GIPRCNT values below 10 were considered active. Activity score was based on GIPRCNT using the following formula: […]
Score is 0 for GIPRCNT values of 100 or above, 50 for GIPRCNT values of 0, and 100 for GIPRCNT values of -100.

In order of falling growth:
1. c1ccc([Se]CCCN2CCN(CCC[Se]c3ccccc3)CC2)cc1  126%
2. COc1cc(C(=O)C[n+]2ccccc2)ccc1OC(C)=O  109%
3. O=C(Cn1c2ccccc2c2ccncc21)N/N=C/c1cc(O)c(O)c(O)c1  106%
4. Cc1c(C(C)(C)C)cc(C(C)(C)C)c2c1CN(C)CO2  103%
5. NC(=S)NNC1CCCCC1  99.1%
6. CC(CCC(=O)O)[C@H]1CCC2C3C(=O)C[C@@H]4CC(=O)CC[C@]4(C)C3CC(=O)[C@@]21C (stereo not given in full)  97.4%
7. CC(=O)Nc1ccc(OC(=O)c2ccccc2O)cc1  96.9%
8. Oc1ccc(O)c(-[n+]2ccccc2)c1  93.7%
9. CCCC(C)(C)COC(=O)c1cccc(N)c1  92.8%
10. Cc1c(Cl)ccc2c(C(=O)Cl)cc(-c3ccccc3)nc12  91.8%
11. CCCCCC/C=N/Nc1ccc([N+](=O)[O-])cn1  89.4%
12. FC(F)(F)c1cn(CC2CNC2)c2ncnc(Cl)c12  87%
13. OCc1cn(-c2ccc(Cl)cc2)nc1-c1ccc(O)cc1  82.1%
14. Cc1ccc(Cn2cc(COc3ccc4c5ccnc(C)c5n(CCCc5ccccc5)c4c3)nn2)cc1  81.9%
15. COc1ccc(Cl)cc1NC(=O)c1cc2c([nH]1)-c1nc(N)sc1CCC2  79.4%
16. COc1ccc2c(c1)O/C(=C/c1ccc(OCC(=O)Nc3ccc(S(N)(=O)=O)cc3)cc1)C2=O  79.1%
17. Cc1cc(Nc2ccc(Cl)c(Cl)c2)nc(N)n1  78%
18. Cc1nccc2c3ccc(OCc4cn(Cc5ccc(Br)cc5)nn4)cc3n(CCCc3ccccc3)c12  77.8%
19. COc1cc(C(=O)NNC(=O)c2ccccc2O)cc(OC)c1OC  77.8%
20. O=[N+]([O-])c1cccc(C2c3ccccc3Oc3ccccc32)c1  77.4%
21. CN(C)CC/C=C1\c2ccccc2Sc2ccc(Cl)cc21  62%
22. Nc1ncnc2c1ccn2-c1cccc(NC(=O)c2cccc(C(F)(F)F)c2)c1  54.6%
23. CC1=C2C(=C[C@@](C)(CO)[C@@H]2OC(=O)N(C)CCN(C)C(=O)OC(C)(C)C)C(=O)[C@](C)(O)C12CC2  50.6%
24. O=C(Nc1ccccc1Cl)c1c[nH]c(=O)c(-c2ccc(N3CCCOC4(CC4)C3)cc2)c1  39.6%
25. COc1ccc(-c2ccc(NC(=O)Nc3cccc(C(F)(F)F)c3)c(C)n2)cc1  36.3%
26. CC(C)(c1ccc(OCC(O)CNCc2ccco2)cc1)c1ccc(OCC(O)CNCc2ccco2)cc1 (stereo not given)  31.5%
27. O=C(Nc1ccc(-n2ccc3c(NC(=O)c4ccccc4)ncnc32)cc1)Nc1cccc(Cl)c1Cl  21.8%
28. CCCCOc1nc2ccc(Cl)cc2cc1/C=C/C(=O)/C=C/c1ccc(Cl)cc1  20.3%
29. Cc1c(NC(=O)c2sc3nc4c(cc3c2N)CN(Cc2ccccc2)CC4)cccc1C(F)(F)F  20.1%
30. Cc1c(F)cccc1NC(=O)c1sc2nc3c(cc2c1N)CCCCC3  16.8%
31. COc1ccc(/C=C/C(=O)c2ccc(Oc3ncnc4ccccc34)cc2)cc1OC  16.7%
32. Nc1ccc(S(=O)(=O)Nc2cc(I)cc(I)c2)cc1  15.8%
33. O=C(Nc1ccc(-n2cc(-c3ccncc3)c(-c3ccc(O)c(Cl)c3)n2)cc1)c1cc(Cl)cc(Cl)c1  14.8%

In the case of `CC(C)(CCN=C(N)Nc1ccccn1)c1ccc(C(F)(F)F)cc1`, the growth is reported as -41.3% (active).
For `CCN(CC)CCN1C(=O)c2c(c3c4ccccc4[nH]c3c3[nH]c4ccccc4c23)C1=O`, the growth was 4.92% (active).
With `COc1cc(-c2nc3sc(C)cn3c2/C=C2\C(=O)Nc3ccccc32)c(Br)c(OC)c1OC` the growth was 3.87% (active).
With `CCCCCCCCCCCCCCCC(=O)NS(=O)(=O)OC[C@H]1O[C@@H](n2cnc3c(N)ncnc32)[C@H](O)[C@@H]1O` the growth was 0.423% (active).
With `CO[C@H]1/C=C/C=C/C=C/C[C@H](OC(=O)[C@@H](C)NC(=O)C2CCCCC2)[C@H](C)[C@@H](O)/C(C)=C\CCC2=CC(=O)C=C(NC(=O)C1)C2=O` the growth was 3.26% (active).
In the case of `CCCCC(=O)Nc1nc2ccc(SCCC)cc2s1`, the growth is reported as 6.63% (active).
`CCc1ccc(C2=C/C(=C/c3ccc(Cl)cc3)C(=O)N2CCc2ccc(S(N)(=O)=O)cc2)cc1` was tested, and the growth was 6.7% (active).
